Data taken from ChEMBL document CHEMBL3988442, “University of Dundee, Small-Polar-MMV Screening Library” (2021).
Among all 38,000 compounds or so, about 1,200 (3.2%) showed an effect of 50% or more. The median lay at about -58%. For the sample, strong results were picked, then their nearest neighbours and some compounds at random.

tested on: Plasmodium falciparum; test: Calibr Malaria Delayed Death Assay SOP; format: functional, organism-based; design: scale not given: in the data most compounds retested in dose-response had high values; details: concentration 4.99e-06 (unit not given; other assays of the set use mol/L)

Row | SMILES | Percent Effect [%]
1 | Cc1cccc(-c2ncc(CNC(C)Cc3ncccc3C)cn2)c1 (centres undefined) | -10.25
2 | O=S(=O)(NCc1ccc(S(=O)(=O)N2CCCC2)s1)c1ccc(Cl)cc1 | -58.72
3 | COc1cc(NC(=O)c2ccc(Cl)cc2F)c(C(=O)N(C)C)cc1OC | -107.3
4 | C[C@@H]1CN(C(=O)C2CCS(=O)(=O)CC2)CC[C@@]1(O)C1CCOCC1 | 70.51
5 | Cc1ncccc1C(=O)Nc1cccc(OCC(F)F)n1 | -105.7
6 | CN1C(Cn2cccn2)C[C@@H]2CN(Cc3cccnc3)CC[C@@H]21.O=C(O)C(F)(F)F.O=C(O)C(F)(F)F.O=C(O)C(F)(F)F.O=C(O)C(F)(F)F (some centres undefined) | 11.1
7 | COC[C@@H]1CCC[C@@]12CN(C(=O)N1CCCC1)CCO2 | -140.1
8 | CCOc1ccc(CN2CCN(C(=O)c3cc(C4CC4)[nH]n3)CC2)cc1 | -17.17
9 | CO[C@@H]1CCN(Cc2c(C)noc2C)[C@@H]2CN(Cc3ccco3)C[C@@H]21.O=C(O)C(F)(F)F.O=C(O)C(F)(F)F | 39.75
10 | Cc1n[nH]c(SCCNC2CCN(c3nc4ccccc4s3)CC2)n1 | -208.3
11 | C[C@@H]1CN(C(=O)CCN2CCCC2)CC[C@@]1(O)C1CCOCC1 | -34.11
12 | O=C(O)C(F)(F)F.O=C(O)C(F)(F)F.O=C(O)CN1CCC(F)(F)C2(CCN(c3ccccc3)C2)C1 (centres undefined) | 66.58
13 | N#Cc1ccc(CN2CCNC(=O)C2c2cccs2)cc1 (centres undefined) | -98.76
14 | O=C1CC2(CCN(Cc3ccoc3)CC2)CN1Cc1cc(F)cc(F)c1 | 54.75
15 | Cc1cc(C)nc(N2CCCC(C(=O)Nc3n[nH]c(C(C)C)n3)C2)n1 (centres undefined) | -27.75
16 | CCc1noc(C)c1C(=O)NCc1cc[nH]n1 | -11.39
17 | Cc1ccc(O)c(CNCC(C)c2nc3ccccc3o2)n1 (centres undefined) | 62.12
18 | O=C(O)C(F)(F)F.O=C(c1ccccc1F)N1CCC2(CC1)CC(N1CCCC1)CO2 (centres undefined) | -57.39
19 | Cc1ccc(C)n1-c1c(C(=O)NCC(c2ccsc2)N(C)C)cnn1C (centres undefined) | -29.69
20 | Cc1cc(=O)n2nc(Oc3ccc(C#N)cc3Cl)sc2n1 | 19.91
21 | CCS(=O)(=O)c1cccc(C(=O)Nc2cccc3c2C(=O)N(C)C3=O)c1 | -74.2
22 | CC1=C(CCN2C[C@H](O)[C@@H](N3CCOCC3)C2)C(C)(C)CCC1 | 77.23

Row | SMILES | Percent Effect [%]
23 | CCc1cnc(N2C[C@@H]3[C@@H](C(=O)N(C)C)CCS(=O)(=O)[C@@H]3C2)nc1 | -56.54
24 | Cc1cc(C(=O)N2CCn3cc(CN4CCCC4)nc3C2)no1 | -104.3
25 | Cc1c(-c2ccccc2)nc2c(c(C)c(C)n2CCN(C)C)c1N | 79.27
26 | O=C1CCSCC(C(=O)N2CCC(O)CC2)N1 (centres undefined) | -111.3
27 | O=C(CN1CCCC1c1nc2cc(F)ccc2[nH]1)NCc1ccccn1 (centres undefined) | -65.25
28 | Cc1ccc(C(CNCc2ccncc2)N2CCOCC2)s1 (centres undefined) | -46.8
29 | COc1ncccc1C(=O)N1CC[C@H]2C[C@H](c3noc(C)n3)O[C@@H]2C1 | -68.36
30 | CCC(=O)NCC(=O)NCc1cc(Br)ccc1OC(F)F | 4.46
31 | CC(C)COCCNC1CCN(c2ccccn2)CC1 | 60.11
32 | NCC(CO)Cc1ccc(C(F)(F)F)cc1 (centres undefined) | -43.7
33 | CC(O)CNCc1ccccc1C(F)(F)F.Cl (centres undefined) | -50.42
34 | CC(CNC(=O)NCc1ccoc1)N1CCc2sccc2C1 (centres undefined) | -8.458
35 | Cc1ccc(CNC(CN2CCN(C)CC2)c2ccccc2)cc1C (centres undefined) | -112.6
36 | CC(=O)c1cn(CCC(=O)Nc2c3c(nn2C)CSC3)c2ccccc12 | 26.69
37 | FC(F)(F)c1cccc(OC2CCN(Cc3c[nH]cn3)CC2)c1 | 48.24
38 | CC(C)NC(=O)N1CCN(C(=O)NC(C)C)CC2(CNC(=O)C2)C1 | -54.94
39 | O=C(NCCC1CCN(CC(F)(F)F)CC1)C1CCCO1 (centres undefined) | -133.7
40 | CNCc1nc(-c2ccc3c(c2)OCO3)c[nH]1.Cl.Cl | -83.48
41 | Cc1cc(N2CCC(O)(CN(C)C)C2)c2cc3c(cc2n1)OCO3 (centres undefined) | 89.44
42 | CO[C@H]1CN(C(=O)c2ccnnc2)[C@@H]2COC[C@H]12 | -17.32
43 | Cc1cc(C2CCCN(CC(=O)N3CCCc4ccccc43)C2)n[nH]1 (centres undefined) | -11.77
44 | Cl.NC(CC1CCCCC1)c1ccccc1 (centres undefined) | 55.85

Row | SMILES | Percent Effect [%]
45 | O=S1(=O)CCN2C(=N1)Oc1ccc(S(=O)(=O)N3CCCC3)cc12 | -88.45
46 | O=S(=O)(CCN1CCCC1Cn1cccn1)c1ccccc1 (centres undefined) | -24.99
47 | c1cc(CNCC2CNc3ccnn3C2)cc(Cn2cccn2)c1 (centres undefined) | -27.88
48 | CC(=O)N1CCCN(CCn2nc3ccccn3c2=O)CC1 | -130.1
49 | Cc1nc2n(n1)CC(NCc1c(Cl)ccc3cccnc13)CC2 (centres undefined) | -131.5
50 | Cc1ncc(CN(C)CC(O)c2ccc(Br)cc2)s1 (centres undefined) | 19.44
51 | Cc1cc2cc(CNC3CCN(CC(=O)N(C)C)CC3)oc2cc1C | -160
52 | CCCNC(=O)c1cccc(CNCc2csc(C(C)(C)C)n2)c1 | 23.22
53 | CN1CCCc2cc(CNC(=O)c3ccncc3)ccc21 | -23.61
54 | O=C(c1cc(-c2ccn(CC3CC3)n2)n2ccccc12)N1CCOCC1 | 67.86
55 | Cc1nc2c(c(NCc3ccc(-c4ccccn4)s3)n1)CCNCC2 | 73.48
56 | Cn1cc(C2(C)CN(Cc3ccc(Cl)c(F)c3)CCO2)cn1 (centres undefined) | -40.79
57 | CC(=O)N1CCC(C(=O)NCc2ncc(-c3ccccc3)o2)CC1 | -123.2
58 | CCC(CNC(=O)CNC(C)=O)Oc1cccc(F)c1 (centres undefined) | 84.82
59 | CC(C)CN1CCCC2(CCN(c3ccccn3)C2)C1.O=C(O)C(F)(F)F (centres undefined) | 70.33
60 | Cc1nccn1-c1ccc(C(C)NCCC(C)C)cc1 (centres undefined) | 48.4
61 | O=C1CCNc2ccc(F)cc2CN1Cc1ccccc1 | -35.83
62 | O=C(c1cccc(CO)n1)N1CCCC1c1nc2cc(F)ccc2[nH]1 (centres undefined) | -67.52
63 | COc1ccccc1CN1C[C@@H]2COC[C@]2(COc2cccnc2)C1.O=C(O)C(F)(F)F.O=C(O)C(F)(F)F | 52.99
64 | CC1=C(CCN2CC[C@@H](N3CCC(O)CC3)[C@H](O)C2)C(C)(C)CCC1 | -51.59
